Read-out in assay [1]: Transforming growth factor beta 1 (TGFb1), TGFB1 (gene 7040)
Nature of the assay: BSK_KF3CT_TGFb1: BioMAP Diversity Plus: KF3CT Assay for Transforming growth factor beta 1 (TGFb1) Biomarker Activity (AID 2283072). Conditions: primary human keratinocytes with fibroblasts; actives raise or lower the signal. The method in brief:
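Human keratinocyte plus foreskin fibroblast primary co-culture, dosed with chemical for 24 h. TGF-b1 quantified by ELISA. Activity fitted bidirectionally against DMSO negative control as baseline.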

Read-out in assay [2]: C-C motif chemokine 2 (Homo sapiens) (UniProt P13500)
Nature of the assay: BSK_KF3CT_MCP1: BioMAP Diversity Plus: KF3CT Assay for Monocyte Chemoattractant Protein 1 (MCP1/CCL2) Biomarker Activity (AID 2283073). The conditions noted are these: primary human keratinocytes with fibroblasts; actives raise or lower the signal. The method in brief:
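Biomarker MCP-1 is measured by ELISA in primary human keratinocytes co-cultured with foreskin fibroblasts, 24 h after chemical treatment; DMSO serves as the negative control and activity baseline.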

Read-out in assay [3]: Matrix Metallopeptidase 9 (MMP9), MMP9 (gene 4318)
Nature of the assay: BSK_KF3CT_MMP9: BioMAP Diversity Plus: KF3CT Assay for Matrix Metallopeptidase 9 (MMP9) Biomarker Activity (AID 2283074).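 On AC50: MMP9 protein level quantified by ELISA in the co-culture.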 Conditions: primary human keratinocytes with fibroblasts; actives raise or lower the signal. The method in brief: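 Human keratinocyte and foreskin fibroblast co-culture exposed to chemicals for 24 h; MMP9 biomarker measured by ELISA, bidirectional fitting relative to DMSO; cytotoxicity tracked by SRB total protein staining in parallel cultures.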

Read-out in assay [4]: CD40, CD40 (gene 958)
Nature of the assay: BSK_LPS_CD40: BioMAP Diversity Plus: LPS Assay for CD40 Biomarker Activity (AID 2283076). Conditions: primary human HUVEC with PBMC; actives raise or lower the signal. The method in brief: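 Using a multiplexed primary human co-culture (umbilical vein endothelium plus PBMC), CD40 was read by ELISA 24 h after dosing, with cytotoxicity tracked by sulforhodamine B staining of parallel cultures and activity fitted bidirectionally versus DMSO.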

Read-out in assay [5]: E-selectin (Homo sapiens) (UniProt P16581)
Nature of the assay: BSK_LPS_Eselectin: BioMAP Diversity Plus: LPS Assay for Eselectin Biomarker Activity (AID 2283077). Conditions: primary human HUVEC with PBMC; actives raise or lower the signal. The procedure, abridged: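 Dose chemical onto LPS-driven HUVEC/PBMC co-culture; after 24 h, run ELISA for E-selectin; fit up- and down-going responses relative to DMSO control.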

Read-out in assay [6]: Interleukin-8 (IL8), CXCL8 (gene 3576)
Nature of the assay: BSK_LPS_IL8: BioMAP Diversity Plus: LPS Assay for Interleukin-8 (IL8) Biomarker Activity (AID 2283078). The conditions noted are these: primary human HUVEC with PBMC; actives raise or lower the signal. The method in brief: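 In this LPS system, chemical-treated human umbilical vein endothelium/PBMC co-cultures were harvested at 24 h for IL-8 ELISA.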

The nature of assay [7]: BSK_LPS_SRB: Viability Assessment in the BioMAP Diversity Plus: LPS Assay (AID 2283079).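 Further: total protein by sulforhodamine B absorbance as a cytotoxicity measure; measured one day after compound addition; fitted in both directions against DMSO so loss or gain of signal counts.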 The conditions noted are these: primary human HUVEC with PBMC. The procedure, abridged: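 Cytotoxicity endpoint in human endothelial–PBMC co-culture: 24 h exposure, then SRB (0.1%) staining, 560 nm read.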
Read-out in assay [8]: Interleukin-1 alpha (IL1a), IL1A (gene 3552)
Nature of the assay: BSK_LPS_IL1a: BioMAP Diversity Plus: LPS Assay for Interleukin-1 alpha (IL1a) Biomarker Activity (AID 2283080). The conditions noted are these: primary human HUVEC with PBMC; actives raise or lower the signal. The method in brief:
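Primary human HUVEC and PBMC co-culture stimulated with LPS is dosed and harvested at 24 h. Both increases and decreases in ELISA-measured IL-1a are scored relative to DMSO.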

Read-out in assay [9]: Monocyte Chemoattractant Protein-1 (MCP1), CCL2 (gene 6347)
Nature of the assay: BSK_LPS_MCP1: BioMAP Diversity Plus: LPS Assay for Monocyte Chemoattractant Protein-1 (MCP1) Biomarker Activity (AID 2283081).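 On AC50: secreted MCP-1 protein quantified by ELISA in culture supernatant.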 Conditions: primary human HUVEC with PBMC; actives raise or lower the signal. The method in brief: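 Values derive from bidirectional fitting against DMSO of ELISA-measured MCP-1 in a human primary endothelial and mononuclear cell co-culture, 24 h after chemical addition under LPS activation.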

Assay [10] in a line: BSK_LPS_PGE2: BioMAP Diversity Plus: LPS Assay for Prostaglandin E2 (PGE2) Biomarker Activity (AID 2283082).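 On AC50: secreted prostaglandin E2 measured by ELISA in LPS-stimulated co-culture.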 The conditions noted are these: primary human HUVEC with PBMC; actives raise or lower the signal. The procedure, abridged:
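HUVEC plus PBMC co-culture stimulated with LPS; secreted PGE2 quantified by ELISA 24 h after chemical dosing. Activity fitted bidirectionally against DMSO as negative control and baseline; parallel SRB total-protein staining served as cytotoxicity check.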

Read-out in assay [11]: Macrophage colony-stimulating factor (MCSF), CSF1 (gene 1435)
Nature of the assay: BSK_LPS_MCSF: BioMAP Diversity Plus: LPS Assay for Macrophage colony-stimulating factor (MCSF) Biomarker Activity (AID 2283083). The conditions noted are these: primary human HUVEC with PBMC; actives raise or lower the signal. The procedure, abridged: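 Bidirectional fit versus DMSO of ELISA-measured M-CSF in co-cultured human umbilical vein endothelial cells and PBMC, sampled 24 h after dosing.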

Read-out in assay [12]: Tissue Factor, F3 (gene 2152)
Nature of the assay: BSK_LPS_TissueFactor: BioMAP Diversity Plus: LPS Assay for Tissue Factor Biomarker Activity (AID 2283084). The conditions noted are these: primary human HUVEC with PBMC; actives raise or lower the signal. The method in brief: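 Read-out: CD142 ELISA, 24 h. System: LPS-driven human endothelial/PBMC co-culture. Analysis: up- or down-signal fitted against DMSO.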

Read-out in assay [13]: Tumor necrosis factor (Homo sapiens) (UniProt P01375)
Nature of the assay: BSK_LPS_TNFa: BioMAP Diversity Plus: LPS Assay for Tumour Necrosis Factor alpha (TNFa) Biomarker Activity (AID 2283085). Conditions: primary human HUVEC with PBMC; actives raise or lower the signal. The procedure, abridged:
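Human umbilical vein endothelial cells co-cultured with PBMC were exposed to test chemical and TNFa measured by ELISA 24 h after dosing. Bidirectional curve fitting was done relative to DMSO as negative control and baseline.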

Read-out in assay [14]: Vascular cell adhesion molecule 1 (VCAM1), VCAM1 (gene 7412)
Nature of the assay: BSK_LPS_VCAM1: BioMAP Diversity Plus: LPS Assay for Vascular cell adhesion molecule 1 (VCAM1) Biomarker Activity (AID 2283086). Conditions: primary human HUVEC with PBMC; actives raise or lower the signal. The method in brief: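 Human umbilical vein endothelial cells co-cultured with peripheral blood mononuclear cells under LPS stimulation were exposed to test chemical for 24 h. VCAM-1 levels were then measured by ELISA, with bidirectional curve fitting relative to DMSO as negative control and baseline.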

Read-out in another assay: CD38, CD38 (gene 952)
Nature of the assay: BSK_SAg_CD38: BioMAP Diversity Plus: SAg Assay for CD38 Biomarker Activity (AID 2283087). Conditions: primary human HUVEC with PBMC; actives raise or lower the signal. The method in brief: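 Fluorescence ELISA of cell-surface CD38 served as the read-out, with either increase or decrease fitted against DMSO controls. Cells were a human umbilical vein endothelium plus PBMC co-culture under SEB/TSST-1 stimulation, measured 24 h after dosing.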

Read-out in assay [15]: CD40, CD40 (gene 958)
Nature of the assay: BSK_SAg_CD40: BioMAP Diversity Plus: SAg Assay for CD40 Biomarker Activity (AID 2283088). The conditions noted are these: primary human HUVEC with PBMC; actives raise or lower the signal. The procedure, abridged: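 Endpoint derived by fitting increases or decreases versus DMSO controls. CD40 is detected by fluorescence ELISA in a human vascular co-culture of endothelium and PBMC at 24 h.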

Read-out in another assay: CD69, CD69 (gene 969)
Nature of the assay: BSK_SAg_CD69: BioMAP Diversity Plus: SAg Assay for CD69 Biomarker Activity (AID 2283089).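 On AC50: cell surface CD69 protein quantified by ELISA with fluorescence detection.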 Conditions: primary human HUVEC with PBMC; actives raise or lower the signal. The procedure, abridged: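 Endothelial/PBMC co-culture; chemical added; 24 h incubation; CD69 ELISA with fluorescence detection; bidirectional fit vs DMSO.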

Read-out in assay [16]: E-selectin (Homo sapiens) (UniProt P16581)
Nature of the assay: BSK_SAg_Eselectin: BioMAP Diversity Plus: SAg Assay for Eselectin Biomarker Activity (AID 2283091). The conditions noted are these: primary human HUVEC with PBMC; actives raise or lower the signal. The procedure, abridged: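 Endpoint values derive from bidirectional fitting relative to DMSO, using ELISA-measured E-selectin in a human vascular co-culture (umbilical vein endothelium plus PBMC) sampled 24 h after dosing.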

Read-out in assay [17]: urokinase plasminogen activator (uPA), PLAU (gene 5328)
Nature of the assay: BSK_KF3CT_uPA: BioMAP Diversity Plus: KF3CT Assay for urokinase plasminogen activator (uPA) Biomarker Activity (AID 2283075). Conditions: primary human keratinocytes with fibroblasts; actives raise or lower the signal. The procedure, abridged:
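Primary human keratinocyte/foreskin fibroblast co-culture exposed to chemical; uPA measured by ELISA at 24 h. Bidirectional fit versus DMSO, with parallel SRB total-protein staining for cytotoxicity.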

Read-out in assay [18]: Monocyte Chemoattractant Protein-1 (MCP1), CCL2 (gene 6347)
Nature of the assay: BSK_SAg_MCP1: BioMAP Diversity Plus: SAg Assay for Monocyte Chemoattractant Protein-1 (MCP1) Biomarker Activity (AID 2283090). Conditions: primary human HUVEC with PBMC; actives raise or lower the signal. The method in brief:
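MCP-1 levels in the endothelial–PBMC SAg co-culture were quantified by ELISA at 24 h post-dosing; both increases and decreases versus DMSO scored. Cytotoxicity monitored by SRB total protein in parallel cultures.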

Activity calls are given as the source filed them. How the source made its calls: active means hit-call score of the fitted dose curve at least 0.9, where 1 is the maximum; inactive means score below 0.9.

E-selectin (Homo sapiens), sequence (P16581 whole entry, looked up): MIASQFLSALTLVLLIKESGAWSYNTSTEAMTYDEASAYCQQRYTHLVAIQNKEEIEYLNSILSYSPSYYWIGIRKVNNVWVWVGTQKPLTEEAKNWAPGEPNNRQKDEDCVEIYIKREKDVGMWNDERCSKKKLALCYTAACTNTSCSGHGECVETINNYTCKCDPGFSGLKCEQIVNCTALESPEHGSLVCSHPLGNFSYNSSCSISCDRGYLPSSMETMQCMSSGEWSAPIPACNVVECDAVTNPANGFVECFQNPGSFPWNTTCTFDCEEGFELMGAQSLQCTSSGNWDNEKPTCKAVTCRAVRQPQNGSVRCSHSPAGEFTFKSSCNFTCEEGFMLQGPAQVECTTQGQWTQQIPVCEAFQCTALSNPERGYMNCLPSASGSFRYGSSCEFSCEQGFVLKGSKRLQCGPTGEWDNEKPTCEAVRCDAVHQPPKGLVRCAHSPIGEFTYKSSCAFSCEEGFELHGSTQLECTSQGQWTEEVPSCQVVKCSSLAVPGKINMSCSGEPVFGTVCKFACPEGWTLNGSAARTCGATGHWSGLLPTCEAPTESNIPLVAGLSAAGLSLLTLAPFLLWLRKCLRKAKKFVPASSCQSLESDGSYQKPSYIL
Tumor necrosis factor (Homo sapiens), sequence (P01375 whole entry, looked up): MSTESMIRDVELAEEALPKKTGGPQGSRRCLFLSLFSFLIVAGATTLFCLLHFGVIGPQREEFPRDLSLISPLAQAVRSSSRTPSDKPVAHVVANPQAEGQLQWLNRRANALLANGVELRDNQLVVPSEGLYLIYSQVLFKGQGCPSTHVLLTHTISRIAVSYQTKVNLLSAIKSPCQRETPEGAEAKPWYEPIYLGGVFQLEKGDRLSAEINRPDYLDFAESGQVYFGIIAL

Turning to `FC(F)(F)C(F)(F)C(F)(F)C(F)(F)C(F)(F)C(F)(F)CCI`, the outcome in [1] was “inactive”; in [2] it was “inactive”; in assay [3], “inactive”; in the assay with CD40, CD40 (gene 958) [4], “inactive”; in [5], “inactive”; in assay [6], “inactive”. Moreover, the outcome in [7], in assay [8], in [9], in assay [10], in assay [11] and in assay [12] was inactive. Moreover, the outcome was “inactive” in assay [13]; “inactive” in assay [14]; “inactive” with CD38, CD38 (gene 952); “inactive” with CD40, CD40 (gene 958) [15]; “inactive” in the assay with CD69, CD69 (gene 969); “inactive” in assay [16].
With `CCCCCCCCCCO`, the outcome in assay [1] was “inactive”; in [2] it was “inactive”; in [3], “inactive”; in [17], “inactive”; in the assay with CD40, CD40 (gene 958) [4] it was “inactive”; in [5], “inactive”. Further, the outcome in [6] was “inactive”; in assay [7] it was “inactive”; in assay [8], “inactive”; in assay [10], “inactive”; in assay [14], “inactive”; with CD38, CD38 (gene 952), “inactive”. Moreover, the outcome was “inactive” in the assay with CD40, CD40 (gene 958) [15]; “inactive” with CD69, CD69 (gene 969); “inactive” in assay [16]. For the same compound, the AC50 in assay [12] was 0.152 µM (active).
As to `C1CCC(SSC2CCCCC2)CC1`, the concentration at half-maximal activity (AC50) in assay [1] was 5.33 µM (active); in assay [3], 13.7 µM (active); in assay [9], 20 µM (active); in [14], 20 µM (active); with CD38, CD38 (gene 952), 20 µM (active); with CD40, CD40 (gene 958) [15], 27 µM (active). Besides, the AC50 is 20 µM (active) with CD69, CD69 (gene 969) and 32.7 µM (active) in [16]. Moreover, the outcome in [2] was “inactive”; in the assay with CD40, CD40 (gene 958) [4] it was “inactive”; in [5], “inactive”; in [6] it was “inactive”; in [7] it was “inactive”; in assay [8], “inactive”. Further, the result in assay [10], in [11], in [12] and in [18] was inactive.
On to `COC(=O)c1ccc(O)cc1`, for which the outcome in [1] is “inactive”; in assay [2], “inactive”; in assay [3], “inactive”; in assay [17] it was “inactive”; with CD40, CD40 (gene 958) [4] it was “inactive”; in assay [5] it was “inactive”. For the same compound, the outcome in assay [6] was “inactive”; in assay [7], “inactive”; in assay [8], “inactive”; in assay [12], “inactive”; in [14] it was “inactive”; with CD38, CD38 (gene 952), “inactive”. The outcome is “inactive” in the assay with CD40, CD40 (gene 958) [15]; “inactive” with CD69, CD69 (gene 969); “inactive” in assay [16]. Besides, the concentration at half-maximal activity (AC50) in assay [10] was 1.34 µM (active).

By AC50 is commonly meant the concentration at which the activity in the assay is half-maximal.

For the origin of these results see PubChem BioAssay (EPA / NIEHS).
